The text below walks through data of PubChem BioAssay AID2521 (Sanford-Burnham Center for Chemical Genomics, 2010).

In all, about 330,000 compounds went through this assay and about 1,100 (0.33%) were called active.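 How the source made its calls: active means inhibition above about 40% at 20 µM (limit read from the data); inactive means the rest.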 The full list was thinned out, with actives kept by preference.

This experiment deals with Apelin receptor (Homo sapiens) (UniProt P35414). In words: antagonists of human apelin receptor APJ, primary screen, CHO-K1 cells, beta-arrestin complementation, luminescence (AID 2521).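 Further: cells challenged with 10 nM apelin-13 agonist together with compound; plate controls were apelin-13 plus DMSO wells for no effect and DMSO wells lacking apelin-13 for full effect.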 The conditions noted are these: at 20 µM, stronger effect = higher value.
Apelin receptor (Homo sapiens), sequence (P35414 whole entry, looked up): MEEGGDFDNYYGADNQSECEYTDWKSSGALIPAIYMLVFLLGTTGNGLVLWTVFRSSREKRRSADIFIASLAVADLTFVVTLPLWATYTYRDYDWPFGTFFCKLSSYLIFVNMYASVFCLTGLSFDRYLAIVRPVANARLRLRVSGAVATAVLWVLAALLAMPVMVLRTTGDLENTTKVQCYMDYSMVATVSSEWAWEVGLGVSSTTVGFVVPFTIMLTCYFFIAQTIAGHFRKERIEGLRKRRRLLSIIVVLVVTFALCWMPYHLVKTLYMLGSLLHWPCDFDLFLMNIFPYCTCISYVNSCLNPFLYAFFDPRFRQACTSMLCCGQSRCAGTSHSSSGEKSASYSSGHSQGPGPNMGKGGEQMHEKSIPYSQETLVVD
On to `CCOC(=O)c1c(N)n(Cc2ccccc2)c2nc3ccccc3nc12`, for which the inhibition is 42.7% (active).
To `COc1ccc(Br)cc1CNCCc1cccc(Cl)c1` belongs 17.7% (inactive).
In the case of `C=CC12CN(C)[C@@H]3C4CO[C@H](C[C@H]41)[C@]1(C(=O)Nc4ccccc41)[C@@H]32` (stereo not given in full) it was -19.7% (inactive); in that of `CC/C(=N\NC(=O)c1ccccc1O)c1c(O)n(Cc2ccccc2)c(=O)[nH]c1=O`, -28% (inactive).
With `COc1cc(Cn2c(N)c(C(=O)NCc3ccco3)c3nc4ccccc4nc32)cc(OC)c1OC`, the inhibition is 34% (inactive).
